Rows were chosen to be rich in hits. Some 3.1% of all compounds tested hit in one or more screens of this group.
MEKK2mut PB1 HTS = signal of MEK5 binding to mutant human MEKK2 PB1 domain; bead flow cytometry, Alexa488-MEK5 binding to MEKK2 mutant; percent response, % at 10 µM; 290,000 compounds, 0.35% hits; AID 1530; in the data active = percent response above about 24%, passing the limit was not always enough
UBC13 polyUb = human UBC13 polyubiquitination inhibition; UBC13 polyubiquitin chain formation, TR-FRET; inhibition, % at 20 µM; 330,000 compounds, 0.47% hits; in the data active = inhibition above about 45%, passing the limit was not always enough
Target sequence (P61088 whole entry, looked up): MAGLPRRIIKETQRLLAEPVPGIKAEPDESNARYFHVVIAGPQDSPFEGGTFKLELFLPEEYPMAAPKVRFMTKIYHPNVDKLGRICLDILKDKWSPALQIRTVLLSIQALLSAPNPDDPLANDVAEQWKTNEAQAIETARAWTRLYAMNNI
MEKK2 WT-MEK5 = raises or lowers MEK5 binding to wildtype human MEKK2 PB1 domain; Q9Y2U5; bead flow cytometry, Alexa488-MEK5 binding to MEKK2 WT; actives lie on both sides; binding response (% of control), % at 10 µM; 290,000 compounds, 1.1% hits; AID 1531; in the data active = binding response below about 67% or above about 130%
MEKK3 PB1 HTS = modulators (inhibitors or enhancers) of MEK5 binding to human MEKK3 PB1 domain | bead-based flow cytometry, Alexa488-MEK5 binding to MEKK3; actives lie on both sides; 0 = blocked by unlabeled MEK5, 100 = vehicle | binding response (% of control), % at 10 µM | 290,000 compounds, 1.4% hits | AID 1529;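 active = binding response more than 3 SD above or below the average of its plate-row segment, actives on both sides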;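 also: Alexa488 bead fluorescence after subtracting the streptavidin-only scavenger bead signal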
PREPL inh = human PREPL enzyme inhibition. Q4J6C6. recombinant PREPL, fluorescence polarization activity-based probe. inhibition, % at 5.96 µM. 320,000 compounds, 0.68% hits. AID 2751; in the data active = inhibition above about 43%
ATG4B inhibitor = blocks human ATG4B protease cleavage of LC3 substrate. 340,000 compounds, 0.51% hits. ATG4B cleavage of LC3-PLA2, NBD-HPC fluorescence, 1 h. Q9Y4P1. inhibition, % at 8.33 µM. AID 504462; in the data active = inhibition above about 40%
Target sequence (Q9Y4P1 whole entry, looked up): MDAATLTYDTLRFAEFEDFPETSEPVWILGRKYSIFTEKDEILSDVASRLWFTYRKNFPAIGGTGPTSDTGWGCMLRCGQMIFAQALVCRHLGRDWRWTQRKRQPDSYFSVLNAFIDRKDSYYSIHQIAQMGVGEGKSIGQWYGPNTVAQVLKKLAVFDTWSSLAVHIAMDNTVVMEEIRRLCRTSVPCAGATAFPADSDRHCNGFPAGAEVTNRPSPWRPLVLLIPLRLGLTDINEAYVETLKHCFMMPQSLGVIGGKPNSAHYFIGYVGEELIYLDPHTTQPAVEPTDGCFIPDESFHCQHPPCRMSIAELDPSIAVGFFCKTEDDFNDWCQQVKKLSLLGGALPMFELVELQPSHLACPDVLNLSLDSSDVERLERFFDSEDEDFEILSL
MEKK2wt confirm = raises or lowers MEK5 binding to wildtype human MEKK2, retest; shares compounds with MEKK3 PB1 HTS; bead flow cytometry, Alexa488-MEK5 binding to MEKK2 WT; actives lie on both sides; binding response (% of control), % at 10 µM; 5,900 compounds, 2.4% hits; AID 1892; in the data active = binding response below about 16% or above about 210%; inactive = in between
MEKK2mut-MEK5 = signal of MEK5 binding to mutant human MEKK2, retest. shares compounds with MEKK3 PB1 HTS. bead flow cytometry, Alexa488-MEK5 binding to MEKK2 mutant. percent response, % at 10 µM. 5,900 compounds, 2% hits. AID 1893; in the data active = percent response mostly above about 71%, no sharp cut-off; inactive = mostly below about 38%;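 also: higher means compound restores mutant binding toward wildtype level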
MEKK3 confirm = MEKK3-MEK5 PB1 inhibition, single concentration confirmation; bead flow cytometry, Alexa488-MEK5 binding to MEKK3; hits give low values; 5,900 compounds, 1.8% hits; shares compounds with MEKK3 PB1 HTS; AID 1894; binding response (% of control), % at 10 µM;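 active = binding response below 72% of control, or above a set upper limit, though filed actives all read lower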;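 also: lower values mean stronger disruption of MEK5 binding to MEKK3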
Hits are given with their value; 0 = inactive; - = no result given; [ ] = another dose, or the depositor's remark.

SMILES | MEKK2mut PB1 HTS | UBC13 polyUb | MEKK2 WT-MEK5 | MEKK3 PB1 HTS | PREPL inh | ATG4B inhibitor | MEKK2wt confirm | MEKK2mut-MEK5 | MEKK3 confirm
O=C(COc1ccccc1)NCC1(N2CCCCC2)CCCCC1 | 0 | 0 | 147 | 0 | 0 | 0 | 0 | 0 | 0
COc1ccccc1CNS(=O)(=O)c1ccc(N2CCCC2)cc1Br | - | - | - | - | - | 0 | - | - | -
CCOC(=O)C1=NN(C(C)=O)C2(CC(=O)N(c3cccc(C)c3)C2=O)C1 (stereo not given) | 0 | 0 | 0 | 139 | 0 | 0 | 0 | 0 | 0
O=Cc1c(-c2ccc(F)cc2)nc2ccccn12 | 0 | 0 | 0 | 0 | 0 | 0 | - | - | -
CC(C)CNC1CS(=O)(=O)CC1O (stereo not given) | 0 | 0 | 0 | 0 | 0 | 0 | - | - | -
OCC1(Cc2cccc(C(F)(F)F)c2)CCN(Cc2cc(F)cc(F)c2)CC1 | 0 | 0 | 0 | 0 | 0 | 0 | - | - | -
CCN(CC(=O)Nc1ccc(NC(C)=O)cc1)C(=O)c1n[nH]c(=O)c2ccccc12 | 0 | 0 | 0 | 55.0[inhibitor] | 0 | 0 | 0 | 0 | 0
OCCOCCOc1ccc(-c2nn[nH]n2)cc1 | 0 | 0 | 0 | 74.0[inhibitor] | 0 | 0 | 0 | 0 | 0
CCN1/C(=C\c2ccc3cc(C)ccc3[n+]2CC)Sc2cc(C)c(C)cc21 | 0 | - | 29 | 44[inhibitor] | - | 0 | 15[inhibitor] | 0 | 61
O=C1C=CC2(O[C@H](c3ccccc3)[C@@H](c3ccccc3)O2)[C@H](Sc2ccccc2O)C1 | - | - | - | - | - | 0 | - | - | -
CCOC(=O)N1CCC(NC(=O)C2=CCN(S(=O)(=O)c3ccc(OC)cc3)CC2)CC1 | 0 | 0 | 0 | 128 | 0 | 0 | 0 | 0 | 0
O=C1CCC(C(=O)N2CCCO2)CN1Cc1cccc(C(F)(F)F)c1 (stereo not given) | 0 | 0 | 0 | 0 | - | 0 | - | - | -
COc1cccc(CNC(=O)CC2C(=O)NCCN2CCCc2ccccc2)c1 (stereo not given) | 0 | 0 | 0 | 0 | 0 | 0 | - | - | -
COc1ccc2nc(NC(=O)CCNC(=O)c3ccccc3Cl)sc2c1 | 0 | 0 | 0 | 0 | 0 | 0 | - | - | -
CCOC(=O)C1=C(CC)OC(N)=C(C#N)C1c1ccc(OC)c(C)c1OC (stereo not given) | 0 | 0 | 2.0[inhibitor] | 2.0[inhibitor] | 0 | 0 | 0 | 0 | 0
CC1CN(Cc2cc(=O)[nH]c(C3CC3)n2)CC(C)O1 (stereo not given) | 0 | 0 | 3.0[inhibitor] | 2.0[inhibitor] | 0 | 0 | 0 | 0 | 0
COCCCNC(=O)c1cc2cc([N+](=O)[O-])cc(OC)c2oc1=O | 0 | 0 | 0 | 39[inhibitor] | 0 | 0 | 0 | 0 | 0
CC1(C)N=C(c2ccccc2)C(c2ccccc2)=N1 | - | - | - | - | - | 0 | - | - | -
Cc1ccc(-n2cc(CN3CCC(CO)(Cc4cccc(C(F)(F)F)c4)CC3)cn2)cc1 | 123.0 | 0 | 227.0 | 0 | 0 | 0 | 0 | 0 | 0
C=CC[C@H]1CC(C)=C[C@H](CC=C)N1 | 195 | 0 | 203 | 0 | 0 | 0 | 0 | 0 | 0
N#CC(C#N)=c1ccc2c(c1)N1C(c3ccccc3)=CC(c3ccccc3)C3CCCCC31N=2 (stereo not given) | 0 | 0 | 0 | 27[inhibitor] | 0 | 0 | 0 | 0 | 61
CCN(CC)CCCNC(=O)c1cc2c(Cl)nc3ccccc3c2s1 | 54.0 | 0 | 152.0 | 0 | 0 | 0 | 0 | 0 | 0
c1ccc(CCNc2ccnc3cc4ccccc4cc23)cc1 | 97.0 | - | 210.0 | 0 | - | 0 | 0 | 0 | 0
O=C(Nc1ccc(C(F)(F)F)cc1)c1cc(S(=O)(=O)NCC2COc3ccccc3O2)ccc1F (stereo not given) | 0 | 0 | 0 | 136 | 0 | 0 | 0 | 0 | 0
Cc1ccc(OCC(O)Cn2c(=N)n(CCN3CCCCC3)c3ccccc32)cc1 (stereo not given) | 0 | 0 | 145 | 0 | 0 | 0 | 0 | 0 | 0
SMILES | MEKK2mut PB1 HTS | UBC13 polyUb | MEKK2 WT-MEK5 | MEKK3 PB1 HTS | PREPL inh | ATG4B inhibitor | MEKK2wt confirm | MEKK2mut-MEK5 | MEKK3 confirm
CC(C)n1c(CN2CCN(C(=O)c3ccco3)CC2)nc2c1c(=O)n(C)c(=O)n2C | 0 | 0 | 0 | 0 | 0 | 0 | - | - | -
CC(C)CC1NC(=O)N(CC(=O)Nc2ccc(OCc3ccccc3)cc2)C1=O (stereo not given) | - | 0 | - | - | - | 0 | - | - | -
CCOC(=O)c1ccc(S(=O)(=O)NNC(=O)c2cccc(N(C)C)c2)cc1 | 0 | 0 | 3.0[inhibitor] | 3.0[inhibitor] | 0 | 0 | 0 | 0 | 0
Nc1nnc(SCc2c(F)cccc2Cl)s1 | 0 | 0 | 0 | 0 | 0 | 0 | - | - | -
C/C(=N\NC(=O)Cn1nc(C)c([N+](=O)[O-])c1C)c1ccc(Cl)s1 | 0 | 0 | 0 | 128 | 0 | 0 | 0 | 0 | 0
CC1(c2ccccc2)C(C#N)C(=O)NC(=O)C1C#N (stereo not given) | - | - | - | - | - | 0 | - | - | -
O=C(N/N=C/c1cccs1)c1cccc(S(=O)(=O)Nc2ccc(Cl)cc2)c1 | 0 | 0 | 0 | 0 | 0 | 0 | - | - | -
O=C(O)c1ccc(Cn2c(SCc3cc(=O)n4cc(Br)ccc4n3)nc3ccsc3c2=O)cc1 | 0 | 0 | 0 | 0 | 0 | - | - | - | -
CCNC(=O)NC(=O)CSc1ccc(S(=O)(=O)N2CCOCC2)cn1 | - | 0 | - | - | 0 | 0 | - | - | -
Clc1cccc(CN2CCC(Cc3ccccc3)CC2)c1 | 0 | 0 | 0 | 0 | 0 | 0 | - | - | -
COc1ccccc1S(=O)(=O)Cc1ccc(C(=O)NCCN2CCCCCC2)o1 | 0 | 0 | 135 | 0 | 0 | 0 | 0 | 0 | 0
CC(C)c1ccc(C2(C)NC(=O)N(CC(=O)N3CCN(C(=O)c4cccs4)CC3)C2=O)cc1 (stereo not given) | - | 0 | - | - | 0 | 0 | - | - | -
COc1ccc(SC[C@H](Cc2ccccc2)N2CCN(C)CCC2=O)cc1 | 0 | 0 | 143 | 0 | 0 | 0 | 0 | 0 | 0
COc1cccc(N2CCN(C(=S)NCc3ccco3)CC2)c1 | 0 | 0 | 0 | 0 | 0 | 0 | - | - | -
Cc1cc(NCC(c2ccccc2)c2ccccc2)n2ncnc2n1 | 0 | 0 | 0 | 0 | 0 | 0 | - | - | -
Nc1ccc(S(=O)(=O)NN=Cc2ccccc2[N+](=O)[O-])cc1 | - | - | - | - | - | 0 | - | - | -
Cc1ccc(CSCC(=O)NCc2cccnc2)cc1 | 0 | 0 | 0 | 137 | 0 | 0 | 0 | 0 | 0
CC(=O)N1CCN(c2ccc(NC(=O)c3ccccc3Cl)cc2)CC1 | 0 | 0 | 0 | 0 | 0 | 0 | - | - | -
